# Screens: PubChem BioAssay, several laboratories
# GIRK2 activator = GIRK2 channel activators by thallium flux | HEK293 GIRK2/NPY4 cells, thallium flux fluorescence | 34,000 tested, under 10 active | P48051 | activation (% efficacy), % for hits at 37.5 µM | AID 1259324;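 active = primary screen hit, no activity in plain HEK293 cells, and in GIRK2-only cells above 5% efficacy rising with concentration; inactive = the rest, including fluorescent compounds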;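 also: efficacy is normalized control-subtracted fluorescence 15 s after thallium addition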
# AMPAR-TARP mod = GluA2-stargazin AMPA receptor complex modulation | O88602+P19491 | HEK293 GluA2+stargazin, membrane potential dye (FDSS), glutamate EC50; hits were called plate by plate, in both directions | calls only at 30 µM | 40,000 compounds, 3.5% hits;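 active = any of four per-well response measures lying three or more SD from its plate-wide compound average, in either direction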
# An asterisk follows results filed as active; i = inactive; nt = not tested or not shown; + = active, no number; ! = a repeat was not active. Only a selection was taken, and hits are over-represented in it overall.
SMILES,GIRK2 activator,AMPAR-TARP mod
CCc1c(C)nc(-n2nc(-c3ccco3)cc2NC(=O)c2cc3ccccc3o2)[nH]c1=O,i,i
Cc1ccc(OCC(O)Cn2c(N3CCCC3)nc3c2c(=O)n(C)c(=O)n3C)cc1C (configuration not stated),nt,i
COc1ccccc1OCC(O)CN(C)C1CCCCC1 (configuration not stated),i,i
O=C(CS(=O)(=O)c1ccc(Cl)s1)Nc1ccc(Oc2ccccc2)cc1,i,i
CCCCN1CC(c2nc3ccccc3n2Cc2ccccc2)CC1=O (configuration not stated),nt,i
CCc1ccc(S(=O)(=O)NCC2CCN(C3CCCC3)CC2)s1,i,+
Cc1ccccc1N1C(=O)CC(c2cn(Cc3ccccc3)c3ccccc23)C1=O (configuration not stated),nt,+
COc1cc(S(=O)(=O)Nc2cccc3cn[nH]c23)c(OC)cc1Cl,nt,i
CCOC(=O)C1=C(C)NC(=O)NC1c1cccc2ccccc12 (configuration not stated),nt,i
CCCCn1c(C2CC(=O)N(c3ccc(C)c(Cl)c3)C2)nc2ccccc21 (configuration not stated),nt,+
CCCCn1c(-c2ccc([N+](=O)[O-])cc2)nc2c(c(=O)c3ccccc3n2C)c1=O,nt,+
COCCNc1oc(-c2ccco2)nc1S(=O)(=O)c1ccc(C)cc1,i,i
Cc1cc(NC(=O)c2ccc(Cc3ccccc3)cc2)n(C(C)C)n1,i,nt
COC(=O)CNC(=O)c1cc2c(=O)n3ccccc3nc2n1C,i,i
Cc1cc(F)ccc1S(=O)(=O)NCC1CCN(C2CCCC2)CC1,i,i
CC(C)(C)C(=O)N1CCOC(c2ccccc2)C1 (configuration not stated),i,nt
CCOC(=O)Nc1ccc2c(c1)N(C(=O)C1CCCC1)CC2,i,nt
O=C(NCCSc1ncc(-c2ccccc2)[nH]1)NCc1cccs1,i,i
CSc1ccccc1CN1CCC(CNC(=O)c2cnc3ccccc3n2)CC1,i,i
COc1ccccc1CCNC(=O)CC1CCCCN1S(=O)(=O)c1ccc(C)cc1 (configuration not stated),nt,+
COc1ccc(CCS(=O)(=O)NCC2CCN(Cc3ccccc3)CC2)cc1,i,+
CCc1ccc(-c2cc3c(=O)n(Cc4nc(-c5ccc(OC)cc5OC)no4)ccn3n2)cc1,i,i
CC(=O)N1CCc2c(sc3nc(SCc4cccc([N+](=O)[O-])c4)n(Cc4ccco4)c(=O)c23)C1,i,+
CC(C)NS(=O)(=O)c1ccc2oc(=O)ccc2c1,i,nt
CN(C)c1nn(CC(=O)Nc2ccc(S(C)(=O)=O)cc2)cc1-c1ccccc1,i,i
SMILES,GIRK2 activator,AMPAR-TARP mod
O=C(Cc1csc(-n2cccc2)n1)NCCc1cccs1,i,i
c1ccc(CNc2nc(N3CCOCC3)nc3ccccc23)cc1,nt,+
COc1ccccc1OCC(O)Cn1c(C2CC(=O)N(c3ccc(C)cc3)C2)nc2ccccc21 (configuration not stated),i,i
COc1ccc(-c2noc(C3CCN(S(=O)(=O)c4ccc(C)cc4)CC3)n2)cc1,i,+
CCc1ccc(NCCn2c(C)cn3c4c(=O)n(C)c(=O)n(C)c4nc23)cc1,nt,i
COc1cc(C2NC(=O)NC(O)(C(F)(F)F)C2C(C)=O)ccc1OCc1ccc(Cl)cc1 (configuration not stated),nt,i
COc1cc(OC)cc(C(=O)NCC2(c3ccccc3)CCOCC2)c1,i,i
Cc1nn(-c2ccc(F)cc2)c2ncc(C(=O)NCCCn3ccnc3)c(Cl)c12,nt,+
O=C(Nc1ccc(OC(F)(F)F)cc1)c1ccc(S(=O)(=O)NC2CC2)o1,i,i
COc1ccc(C(=O)Nc2nnc(-c3ccncc3)o2)cc1OC,nt,+
CN1CCN(n2c3c(c(SCC(N)=O)nc2=O)CCC3)CC1,i,i
CCN(C(=O)Cn1cc(-c2ccccc2)c(N2CCOCC2)n1)c1cccc(C)c1,i,+
O=C(CSc1nc(-c2ccccc2)c2ccccc2n1)NCC1CCCO1 (configuration not stated),i,i
Cc1cccc(NC(=O)CC2CCCCN2S(=O)(=O)c2cccs2)c1C (configuration not stated),i,+
CSc1ccccc1CN1CCC(CNS(=O)(=O)c2ccccc2Cl)CC1,i,i
O=C(NC1CCCC1)C(=O)N1CCN(c2ccccc2)CC1,nt,i
CC(C)(C)OC(=O)N1CCC(CO)CC1,i,i
CCOC(=O)c1c(NC(=O)c2cc(C)nn2C)sc2c1CCN(CC)C2,i,+
COc1ccc2nc(N(CCN3CCOCC3)C(=O)/C=C/c3cccc([N+](=O)[O-])c3)sc2c1,i,+
CCC1CCCCN1C(=O)CSc1ncnc2c1oc1ccccc12 (configuration not stated),i,i
O=C(CCCc1ccccc1)N1CCN(c2nccn2-c2cccc(Cl)c2)CC1,i,+
